# From PubChem BioAssay (NCATS)
# Inconclusive results are not listed. A number with no mark means an inactive call. Calls follow the shape of the dose curve; as a rule, active = well fitted activation curve with a large enough effect; inconclusive = small, poorly fitted or top-dose-only effect, or effect the other way; inactive = flat fitted curve, though single readings scatter.
# Test: Cellular Toxicity (caspase-3) NIH 3T3 (AID 666);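 also: caspase signal read after 16 h compound exposure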
# Details: NIH 3T3 caspase-3 activation, apoptosis/toxicity, 0% DMSO, 100% is 100 µM tamoxifen; series mostly up to 92.2 µM; caspase-3 activation: at the top concentration
# Description: NIH Chemical Genomics Center [NCGC]
# NIH Molecular Libraries Screening Centers Network [MLSCN]
# National Institutes of Environmental Health Sciences [NIEHS]
# National Toxicology Program [NTP]
# We have developed a 1536-well cell-based assay for quantitative high throughput screening (qHTS) against a number of cell lines to determine in vitro caspase 3/7 of small molecules. This particular assay uses the NIH 3T3 cell line which is derived from mouse fibroblasts.
# NCGC Assay Protocol Summary:
# The Caspase-Glo 3/7 assay (Promega) is a homogeneous method to measure caspase-3 and caspase-7 activities in cultured cells. The quantitation of caspase 3/7 activity is based on the cleavage of a peptide-aminoluciferin substrate. After caspase cleaves the substrate the free aminoluciferin is liberated and serves as the substrate of luciferase, which generates the light. The luminescent signal is proportional to amount of caspase 3/7 activity present.
# Using the Caspase-Glo 3/7 assay, the amount of caspase 3/7 activity was measured in the NIH 3T3 cell line with complete culture medium following compound treatment for 16 hours. The assay was performed in opaque white 1536-well plates. In the screen, tamoxifen and doxorubicin were used as positive controls. Library compounds were measured for their ability to cause the activation of caspase 3/7 in the cell line, as reflected by an increase in luminescence signal, in a concentration-dependent manner. Data were normalized to the controls for basal activity (DMSO only) and 100% stimulation (100 uM tamoxifen). AC50 values were determined from concentration-response data modeled with the standard Hill equation.
# qHTS protocol for caspase 3/7 assay in NIH 3T3 cells
# [Step] [Parameter] [Value] [Description]
# 1. Reagent; 5 uL; 1000 NIH 3T3 cells/well
# 2. Time; 5 hr; 37 °C incubation
# 4. Controls; 23 nL; Tamoxifen 0.23 uM to 100 uM & Doxorubicin 7.0 pM to 100 uM
# 5. Time; 16 hr; 37 °C incubation
# 6. Reagent; 5 uL; Caspase-Glo 3/7 reagent
# 7. Time; 20 min; Room Temperature
# 8. Detection; Luminescence; Viewlux plate reader
# Keywords: caspase 3/7, apoptosis, NIH 3T3 cell line, luminescence, NTPHTS, NTPHTS_NCGC, NIEHS, EPA, DSSTox, MLSMR, MLSCN, NIH Roadmap, qHTS, NCGC
row,SMILES,caspase-3 activation
1,Oc1ccccc1Cl,-5.96%
2,CCOc1cc(C=O)ccc1O,-0.0412%
3,c1ccc(Nc2ccc3ccccc3c2)cc1,-5.03%
4,Oc1c(Cl)c(Cl)c(Cl)c(Cl)c1Cl,-7.47%
5,CC(C)COC(=O)c1ccccc1C(=O)OCC(C)C,-2.25%
6,c1ccc2c(c1)-c1cccc3cccc-2c13,0.779%
7,CCOC(=O)c1ccccc1N,-3.03%
8,O=Cc1ccccc1,2.48%
9,COC1=CC(=O)OC(CCc2ccc3c(c2)OCO3)C1 (stereo not drawn),-12.1%
10,COC(=O)c1ccccc1C(=O)OC,-3.03%
11,CC(=O)/C=C/c1ccccc1,5.16%
12,Cc1ccccc1O,-0.272%
13,CC(C)(c1ccc(OCC2CO2)cc1)c1ccc(OCC2CO2)cc1 (stereo not drawn),0.84%
